# Screening data as filed in PubChem BioAssay.
# Hits are enriched below; roughly 4.7% of the tested compounds scored in any of these assays.
# D1 antagonist = antagonists of human D1 dopamine receptor; HEK293 TREx D1 cells, calcium flux, dopamine EC80; hits give low values; activity change, negative = inhibition, % at 10 µM; actives 3.2% (n = 360,000); AID 504652; in the data active = activity change below about -30%
# Target sequence (P21728 whole entry, looked up): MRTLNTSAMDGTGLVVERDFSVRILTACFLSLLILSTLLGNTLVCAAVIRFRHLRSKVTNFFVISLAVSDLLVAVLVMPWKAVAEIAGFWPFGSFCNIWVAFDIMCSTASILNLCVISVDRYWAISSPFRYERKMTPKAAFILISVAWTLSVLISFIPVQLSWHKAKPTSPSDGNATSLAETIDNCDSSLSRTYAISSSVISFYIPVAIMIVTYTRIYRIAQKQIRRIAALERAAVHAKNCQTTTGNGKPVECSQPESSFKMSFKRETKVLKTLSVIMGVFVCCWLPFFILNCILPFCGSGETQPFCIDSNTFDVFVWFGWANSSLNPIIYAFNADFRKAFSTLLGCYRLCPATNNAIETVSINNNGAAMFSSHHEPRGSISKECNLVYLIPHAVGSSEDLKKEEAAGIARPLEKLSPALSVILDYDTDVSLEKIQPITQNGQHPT
#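 After overnight tetracycline induction at 30 C, force-coupled D1 HEK293 cells took up a no-wash calcium dye at room temperature. Compounds were added and monitored 180 s, and the response to EC80 dopamine was then recorded.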
# TRHR enhancer = allosteric enhancers of human TRH receptor. P34981. TRHR cells, fluo-8 calcium fluorescence, EC20 TRH enhancement. enhancement, % at 2 µM. actives 0.66% (n = 360,000). AID 493056; in the data active = enhancement above about 30%
#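 Enhancer read-out: after compound pinning and an initial kinetic agonist-mode read, an EC20 of TRH (10 nM final) was injected and fluo-8 calcium signal (Ex 480/Em 530) followed at 1 s/cycle for 100 cycles in TRHR-expressing cells.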
# D1 ag = agonists of human D1 dopamine receptor | P21728 | HEK293 T-REx D1 cells, calcium flux, agonist mode | activation, % at 2 µM | actives 1% (n = 360,000)
#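 Inducible HEK293 T-REx D1 cells, force-coupled to calcium signalling, were plated at 4000 cells/well with tetracycline and held overnight at 30 C. After no-wash calcium dye loading, compound-evoked calcium rise over 180 s flagged agonists.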
# D1 potentiator = potentiators of human D1 dopamine receptor; potentiation, % at 10 µM; HEK293 TREx D1 cells, calcium flux, dopamine EC20 potentiation; actives 0.036% (n = 360,000); in the data active = potentiation above about 30%
# TRHR ag = activates the human TRH receptor. TRHR cells, calcium flux fluo-8, FDSS agonist mode. AID 493084. activation, % at 2 µM. actives 0.18% (n = 360,000). P34981
#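 TRHR-expressing cells loaded with fluo-8 calcium dye; 23 nL library compound pin-transferred, kinetic FDSS fluorescence (Ex 480/Em 530) recorded about 180 s for agonist-induced calcium release, before a 10 nM TRH EC20 addition for potentiator mode.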
# Numbers stand for hits; i = inactive; nt = no result shown; ! = repeats disagree. Rule as the data show it, unless noted: active = activation above about 30%; inactive = the rest.
SMILES,D1 antagonist,TRHR enhancer,D1 ag,D1 potentiator,TRHR ag
CCCCNc1nc(-c2ccccc2)nc(-n2ccnc2)n1,-38.0,i,i,i,i
COc1cc([C@@H]2Nc3c(F)cccc3[C@@H]3C=CC[C@@H]32)cc(Br)c1OC,i,i,i,i,i
CCc1ccc(S(=O)(=O)c2nnn3c2nc(NC(C)C)c2sccc23)cc1,-33,i,i,i,i
O=C(Nc1ccc(Cl)cn1)c1ccc2[nH]c(=O)c(=O)[nH]c2c1,-30,i,i,i,i
O=C(Nc1cccc(Cl)c1Cl)c1snnc1-c1ccccc1,i,i,i,i,i
O=C(NCCn1cccn1)C1CCC(=O)N(CCc2ccc(Cl)cc2)C1 (stereo unspecified),i,i,i,i,i
CCCNC(C)(C)COC(=O)c1ccccc1,i,i,i,i,i
CCCOc1ccc(-c2nn(-c3ccccc3)cc2/C=C2\SC(N)=NC2=O)cc1C,-74,i,i,i,i
CCc1ccc(Sc2cc(C(=O)NCCCN3CCCC(C)C3)c3ccccc3n2)cc1 (stereo unspecified),i,i,36,i,i
CCOC(=O)c1c(C)[nH]c(C)c1S(=O)(=O)NCC(=O)NCc1cccc(Br)c1,i,i,i,i,i
CCOc1ccc(NC(=O)c2c(NCc3cccnc3)sc3c2CCC(C)C3)cc1 (stereo unspecified),i,i,i,i,i
COCCNC(=O)c1cc2c(s1)-c1ccc(Cl)cc1SC2,-92,i,i,i,i
CCc1ccc(OCC(=O)Nc2ccc3c(c2)c2ccccc2n3CC)c(Br)c1,i,34.0,i,i,i
COc1ccc(N2CCN(C(=O)COC(=O)c3cc(S(=O)(=O)N(C)C)ccc3N3CCCC3)CC2)cc1,-48,i,i,i,i
COc1ccccc1N1CCN(C(=S)Nc2ccc(S(=O)(=O)N3CCOCC3)cc2)CC1,i,i,i,i,i
CC(=O)N1c2ccc(S(=O)(=O)N3CCC(C(=O)Nc4cccc(C(F)(F)F)c4)CC3)cc2CC1C (stereo unspecified),-34,i,i,i,i
Cc1cccc(C(=O)NC2CCN(C#N)CC2)c1,i,i,i,i,i
CCOc1ccccc1NC(=O)CCS(=O)(=O)c1ccc2c(c1)CCN2C(C)=O,i,i,i,i,i
CCOC(=O)N1CCC(Nc2c(NCCCOC)c(=O)c2=O)CC1,-34,i,i,i,i
COc1ccc(C2CC(c3cccs3)=NN2c2ccc(C=O)cc2)cc1 (stereo unspecified),-61.6,i,244.1,i,40.4
COc1ccc(S(=O)(=O)c2c(Nc3c(C)cccc3C)sc(C(=O)c3ccc4c(c3)OCO4)c2N)cc1,i,i,31.4,i,i
C=CCNc1sc(C(=O)c2ccc(C)cc2)c(N)c1C#N,i,i,i,i,i
COc1ccc(C(=O)NC2CC3CCCC(C2)N3Cc2ccccc2)cc1OC (stereo unspecified),-33.0,i,i,i,i
CCCSC1=N/C(=C/c2ccsc2)C(=O)N1c1ccccc1,-38,i,i,i,i
CC1CCCC(C)N1C(=O)COC(=O)c1c[nH]c2ccccc12 (stereo unspecified),i,i,i,i,i
SMILES,D1 antagonist,TRHR enhancer,D1 ag,D1 potentiator,TRHR ag
CN(C)S(=O)(=O)Oc1ccc(C(=O)Nc2cccc(Cl)c2)cc1,-47,i,i,i,i
COc1ccc(-n2ncc3c(SCC(=O)N4CCN(c5ccccc5OC)CC4)ncnc32)cc1,-53,i,i,i,i
O=C(Nc1ccccc1)c1ccccc1NC(=O)[C@H]1CCCC[C@H]1C(=O)O,i,i,i,i,i
COC(=O)c1ccc(NC(=O)CSc2ccc(-c3sc(-c4ccccc4)nc3C)nn2)cc1,-46.3,i,i,i,i
COc1ccc(N(CC(=O)Nc2ccc3c(c2)OCCO3)S(=O)(=O)c2cccc(C)c2)cc1,i,i,i,i,i
CC(=O)Nc1ccc(N(C(=O)c2ccco2)C(C(=O)NC2CCCC2)c2ccc(N(C)C)cc2)cc1 (stereo unspecified),i,i,i,i,i
COc1ccc(CC(C)CC(=O)NCCc2ccc(OC)c(OC)c2)cc1 (stereo unspecified),-75,i,i,i,i
CCOC(=O)c1c(NC(=O)c2cc(C)on2)sc(C)c1C,i,i,i,i,i
O=C(NCCc1csc(-c2ccc(C(F)(F)F)cc2)n1)C(=O)Nc1cc(F)ccc1F,i,i,i,i,i
CCOc1ccc(OCCC(=O)OCC(=O)N2CCN(S(=O)(=O)c3ccc(Cl)cc3)CC2)cc1,-31.9,i,i,i,i
COc1cccc(C(=O)C2CCCN(C(=O)CCc3scnc3C)C2)c1 (stereo unspecified),i,i,i,i,i
COc1cccc(CN(C)CC2CCCN(CCc3ccccc3C)C2)c1 (stereo unspecified),-63,i,i,i,i
Cc1csc(SCC(=O)Nc2sc3c(c2C#N)CCC3)n1,-31,i,i,i,i
CN(C)C(CNC(=O)C1CCN(S(=O)(=O)c2ccccc2C(F)(F)F)CC1)Cc1ccccc1 (stereo unspecified),i,i,i,i,i
COc1ccccc1C(=O)Nc1ccc(S(=O)(=O)NC2=NCCCCC2)cc1,-58,i,i,i,i
COc1cccc(N2CC(C(=O)Nc3ccc(C(=O)OC(C)C)cc3)CC2=O)c1 (stereo unspecified),-30,i,i,i,i
CC(=O)c1ccc(N2CCN(S(=O)(=O)c3ccc(-c4cc(C)no4)s3)CC2)cc1,i,i,i,i,i
NCC(c1ccc(Cl)cc1Cl)c1c[nH]c2ccccc12 (stereo unspecified),i,i,41,i,i
CCN1CCN(c2ccc(NC(=O)CCc3c(C)nc4c(-c5ccccc5)c(C)nn4c3C)cc2)CC1,-84.2,i,i,i,i
O=C1Cc2cc(S(=O)(=O)N3CCCCC3)cc3c2N1CCC3,nt,i,i,i,i
CC(=O)Nc1ccc(S(=O)(=O)Nc2ccc3c(c2)OCCO3)cc1Cl,-31.2,i,i,i,i
CCOc1ccc(/C=N/NC(=O)C(O)c2ccccc2)c(O)c1 (stereo unspecified),-33,i,i,i,i
COc1ccc(CC2(C)OC(c3ccc(C)cc3)=NN2C(C)=O)cc1 (stereo unspecified),i,i,i,i,i
CC(C)NC(=O)NC(=O)CSc1ncccn1,i,i,i,i,i
COc1ccc(C(=O)NNC(=O)C(=O)NCc2ccccc2)cc1,-48,i,i,i,i
SMILES,D1 antagonist,TRHR enhancer,D1 ag,D1 potentiator,TRHR ag
CC(=O)N1CCc2c(sc(NC(=O)CSc3ccc(F)cc3)c2-c2nc3ccccc3s2)C1,nt,i,i,i,i
O=C(CCc1ccccc1)Nc1ccccc1[N+](=O)[O-],-36.1,i,i,i,i
Cc1ccc(-n2nc(C(=O)Nc3ccc(F)cc3Cl)c(=O)n(C)c2=O)cc1,i,i,i,i,i
Cc1ccc(C)c(C2NC(=O)c3ccccc3N2)c1 (stereo unspecified),i,37,i,i,i
CCOC(=O)N1CCN(c2cc(C)c(C(C)=O)cc2F)CC1,-42,i,i,i,i
CC(CCc1ccccc1)NC(=O)CSc1n[nH]c(-c2ccccc2)n1 (stereo unspecified),i,i,i,i,i
COc1ccc2oc(=O)c(C(=O)NCCc3c(C)[nH]c4c(Cl)cccc34)cc2c1,i,i,i,i,i
COc1ccc(CC(=O)Nc2cccc(-c3ccc4nnc(C)n4n3)c2)cc1,i,i,i,i,i
CC1CN(C(=O)c2ccc(NS(=O)(=O)c3ccc(C(C)(C)C)cc3)cc2)CC(C)O1 (stereo unspecified),i,i,34.6,i,i
